# Source: PubChem BioAssay (Tox21)
# Where “and” joins values, the source holds several entries; their conditions need not be identical. Identical values can stand only once. Inconclusive results are not listed. The source holds several records for some structures; these can differ, active in one and inactive in another. Calls of active or inactive are those of the source. Calls come from the whole dose curve; as a rule, active = well fitted inhibition curve with a large enough effect in the repeat runs; inconclusive = weak or mixed curves; inactive = no such curve, though single readings can be large or run the other way. Starred links: 1 amine or outer side, 2 acyl side, 3 side chain; linkers in the order of their positions; H or OH if unused. Positions of bridges follow the written chain, without caps; N, C: chain ends. Non-standard residues stand in square brackets, D forms with d. Residues, ends and D or L forms follow the SMILES beside them. Chains are numbered I, II in the order given. Actinocin(9to1) = Cc1c2oc3c(C)ccc(C(=O)[*:1])c3nc-2c(C(=O)[*:2])c(N)c1=O; NMeV = CN[C@H](C(=O)O)C(C)C; Sar = CNCC(=O)O
# Molecular target: Cytochrome P450 2C19 (Homo sapiens) (UniProt P33261)
# Sequence (P33261 whole entry, looked up): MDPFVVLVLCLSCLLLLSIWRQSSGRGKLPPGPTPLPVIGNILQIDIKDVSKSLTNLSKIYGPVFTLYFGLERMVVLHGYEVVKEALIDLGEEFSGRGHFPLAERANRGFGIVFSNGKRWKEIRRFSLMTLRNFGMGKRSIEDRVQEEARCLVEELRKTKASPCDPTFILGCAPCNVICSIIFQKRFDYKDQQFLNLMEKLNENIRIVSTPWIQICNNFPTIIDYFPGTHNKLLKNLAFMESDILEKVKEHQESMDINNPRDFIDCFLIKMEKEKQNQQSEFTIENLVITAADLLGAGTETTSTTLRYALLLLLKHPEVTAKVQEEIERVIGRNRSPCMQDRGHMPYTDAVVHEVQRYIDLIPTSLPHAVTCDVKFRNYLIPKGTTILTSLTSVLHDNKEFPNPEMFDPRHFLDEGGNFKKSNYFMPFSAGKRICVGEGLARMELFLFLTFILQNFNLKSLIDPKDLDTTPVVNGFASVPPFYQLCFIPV
# Test: Cytochrome P450 Family 2 Subfamily C Member 19 (CYP2C19) small molecule antagonists: luciferase reporter qHTS assay (AID 1671197); note: nearly all actives have a fitted effect of over 65% in size
# Conditions: P450-Glo CYP2C19 enzyme, luciferin luminescence, 1 h; series mostly up to 115 µM; activity change, negative = inhibition: at the top concentration
# How it was run: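 Inhibition of CYP2C19 was scored from loss of luminescence in a P450-Glo proluciferin substrate assay, NADPH-started and run 1 h at 37C, with ketoconazole as positive control.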
# % is set by controls: 0 for no effect and ±100 for the full control effect; potency is the fitted concentration of half-maximal effect.
SMILES,Potency,"activity change, negative = inhibition"
CC(COc1ccccc1)N(CCCl)Cc1ccccc1 (stereo unspecified),2.27 µM (active) and 2.24 µM (active) and 3.47 µM (active),
C#CC(C)(CC)OC(=O)c1ccccc1C(=O)O (stereo unspecified),,-13.7% [at 52.9 µM] (inactive)
[Cl][In]([Cl])[Cl],inactive and 35.6 µM (active),
Oc1ccc(Cl)cc1Cc1cc(Cl)ccc1O,3.62 µM (active) and 2.83 µM (active) and 3.09 µM (active),
CCOC(=O)C(C)C(C)=O (stereo unspecified),,-6.77% (inactive)
CC(C)C(=O)c1c(C(C)C)nn2ccccc12,,3.66% [at 52.9 µM] (inactive)
C=C(C)C1CC=C(C)C(OC(C)=O)C1 (stereo unspecified),inactive,
CO[Si](OC)(OC)c1ccccc1,,2.4% (inactive)
CCN(CC)c1ccc2c(C)cc(=O)oc2c1,40.2 µM (active) and 31.7 µM (active),
O=C(Oc1ccccc1)c1ccccc1O,inactive,
O=C(O)CCc1ccccc1,,3.49% (inactive)
O=Nc1ccc(Nc2ccccc2)cc1,5.67 µM (active) and 8.94 µM (active),
NC(N)=Nc1nc(CSCC/C(N)=N/S(N)(=O)=O)cs1,inactive,
NNCCc1ccccc1,6.35 µM (active) and 13.8 µM (active),
Cc1cccc(O)c1C,70.5 µM (active) and inactive,
C=CC(=O)OCCCCCCOC(=O)C=C,39.9 µM (active),
Cc1cc(C(C)(C)C)c(O)c(C(C)(C)C)c1,inactive,
O=S(=O)(O)c1ccc2nc(-c3ccccc3)[nH]c2c1,17 µM (active) and 9.77 µM (active),

SMILES,Potency,"activity change, negative = inhibition"
COC(=O)/C=C/c1ccccc1,inactive,
CCC[C@H](N[C@@H](C)C(=O)N1[C@H](C(=O)O)C[C@@H]2CCCC[C@@H]21)C(=O)OCC,,-7.09% [at 52.9 µM] (inactive)
COc1nc(C)nc(Cl)c1NC1=NCCN1,,35.6% [at 52.9 µM] (inactive)
C=C(C)C(=O)O,inactive,
CC(C)(O)CCC(C)(C)O,,-28.1% (inactive)
"Cc1c2oc3c(C)ccc(C(=O)N[C@@H]4C(=O)N[C@H](C(C)C)C(=O)N5CCC[C@H]5C(=O)N(C)CC(=O)N(C)[C@@H](C(C)C)C(=O)O[C@@H]4C)c3nc-2c(C(=O)N[C@@H]2C(=O)N[C@H](C(C)C)C(=O)N3CCC[C@H]3C(=O)N(C)CC(=O)N(C)[C@@H](C(C)C)C(=O)O[C@@H]2C)c(N)c1=O (I: T[dV]P[Sar][NMeV] / II: T[dV]P[Sar][NMeV]; ester I:1-I:C, II:1-II:C; linker I:N-II:N via Actinocin(9to1))",,-2.19% [at 52.9 µM] (inactive)
CC(C)(C)c1ccc(O)c(C(C)(C)C)c1,9.99 µM (active) and 17.8 µM (active),
Cc1cc(Cc2cc(C)cc(C(C)(C)C)c2O)c(O)c(C(C)(C)C)c1,5.05 µM (active) and 5.03 µM (active),
CC1=CC(=O)c2ccccc2C1=O,14.2 µM (active) and 15.5 µM (active),
CC(C)CCCCCCc1ccc(O)cc1,3.62 µM (active) and 4.48 µM (active),
Nc1nc(=S)c2[nH]cnc2[nH]1,30.9 µM (active),
NC(=Nc1ccccc1)Nc1ccccc1,39.9 µM (active) and inactive,
C1COC(NC(C2CC2)C2CC2)=N1,,-7.61% [at 52.9 µM] (inactive)
CCCCOCCOC(=O)c1ccccc1C(=O)OCCOCCCC,3.48 µM (active) and 1.78 µM (active),
CC(=O)Nc1ccc(C(=O)CCl)cc1,inactive and 79.6 µM (active),
NC(N)=NC(=O)Cc1c(Cl)cccc1Cl,,13.4% [at 52.9 µM] (inactive)
CCC(=O)/C=C/C1C(C)=CCCC1(C)C (stereo unspecified),44.9 µM (active) and 15.9 µM (active),
BrC1CCC(Br)C(Br)CCC(Br)C(Br)CCC1Br (stereo unspecified),1.26 µM (active) and 1.34 µM (active),
